Laboratory results reported in the supplement of paper PMC10849652.
Of roughly 8,800 targets only a part is listed; those with a hit were picked by preference. About 0.5% of all pairs of compound and target were hits. Unmarked numbers belong to inactive results.

compound: CC[C@@H]1C(=O)N(C)c2cnc(Nc3ccc(C(=O)N[C@H]4CC[C@H](N5CCN(CC6CC6)CC5)CC4)cc3OC)nc2N1C(C)C [volasertib]; assay: log2 fold change, soluble protein after heating vs DMSO (PISA); higher = thermal stabilisation; K562 lysate, 10 uM; active = over 0.2 and 3.5 SD of the protein, either way, in both replicates (recomputed)
In short: (§1)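 K562 pellets were dounce-homogenised in PBS pH 7.4 with 1 mM MgCl2, and the crude extract at 1 mg/mL protein was treated with 10 μM compound for 30 min. Aliquots were heated for 3 min across 48°C-58°C, pooled, and brought to 0.5% NP-40 at 4°C; soluble protein was the supernatant after 21,000xg for 90 min. Soluble protein was quantified by TMTpro 16plex LC-MS/MS with channel sums equalised, and reported as log2 fold change in thermal stability against DMSO controls, with values from duplicates.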

Sequence of UniProt Q5TEU4 (Q5TEU4 whole entry, looked up): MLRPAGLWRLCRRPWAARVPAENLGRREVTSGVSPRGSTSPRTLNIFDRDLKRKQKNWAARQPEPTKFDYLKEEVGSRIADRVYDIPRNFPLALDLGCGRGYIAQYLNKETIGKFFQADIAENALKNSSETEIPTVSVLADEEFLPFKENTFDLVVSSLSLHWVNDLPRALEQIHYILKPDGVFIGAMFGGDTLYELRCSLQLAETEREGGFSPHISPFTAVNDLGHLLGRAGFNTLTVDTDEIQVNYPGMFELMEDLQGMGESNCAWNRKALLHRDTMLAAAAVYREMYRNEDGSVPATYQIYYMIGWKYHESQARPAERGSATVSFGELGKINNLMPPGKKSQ
Sequence of UniProt O75376 (O75376 whole entry, looked up): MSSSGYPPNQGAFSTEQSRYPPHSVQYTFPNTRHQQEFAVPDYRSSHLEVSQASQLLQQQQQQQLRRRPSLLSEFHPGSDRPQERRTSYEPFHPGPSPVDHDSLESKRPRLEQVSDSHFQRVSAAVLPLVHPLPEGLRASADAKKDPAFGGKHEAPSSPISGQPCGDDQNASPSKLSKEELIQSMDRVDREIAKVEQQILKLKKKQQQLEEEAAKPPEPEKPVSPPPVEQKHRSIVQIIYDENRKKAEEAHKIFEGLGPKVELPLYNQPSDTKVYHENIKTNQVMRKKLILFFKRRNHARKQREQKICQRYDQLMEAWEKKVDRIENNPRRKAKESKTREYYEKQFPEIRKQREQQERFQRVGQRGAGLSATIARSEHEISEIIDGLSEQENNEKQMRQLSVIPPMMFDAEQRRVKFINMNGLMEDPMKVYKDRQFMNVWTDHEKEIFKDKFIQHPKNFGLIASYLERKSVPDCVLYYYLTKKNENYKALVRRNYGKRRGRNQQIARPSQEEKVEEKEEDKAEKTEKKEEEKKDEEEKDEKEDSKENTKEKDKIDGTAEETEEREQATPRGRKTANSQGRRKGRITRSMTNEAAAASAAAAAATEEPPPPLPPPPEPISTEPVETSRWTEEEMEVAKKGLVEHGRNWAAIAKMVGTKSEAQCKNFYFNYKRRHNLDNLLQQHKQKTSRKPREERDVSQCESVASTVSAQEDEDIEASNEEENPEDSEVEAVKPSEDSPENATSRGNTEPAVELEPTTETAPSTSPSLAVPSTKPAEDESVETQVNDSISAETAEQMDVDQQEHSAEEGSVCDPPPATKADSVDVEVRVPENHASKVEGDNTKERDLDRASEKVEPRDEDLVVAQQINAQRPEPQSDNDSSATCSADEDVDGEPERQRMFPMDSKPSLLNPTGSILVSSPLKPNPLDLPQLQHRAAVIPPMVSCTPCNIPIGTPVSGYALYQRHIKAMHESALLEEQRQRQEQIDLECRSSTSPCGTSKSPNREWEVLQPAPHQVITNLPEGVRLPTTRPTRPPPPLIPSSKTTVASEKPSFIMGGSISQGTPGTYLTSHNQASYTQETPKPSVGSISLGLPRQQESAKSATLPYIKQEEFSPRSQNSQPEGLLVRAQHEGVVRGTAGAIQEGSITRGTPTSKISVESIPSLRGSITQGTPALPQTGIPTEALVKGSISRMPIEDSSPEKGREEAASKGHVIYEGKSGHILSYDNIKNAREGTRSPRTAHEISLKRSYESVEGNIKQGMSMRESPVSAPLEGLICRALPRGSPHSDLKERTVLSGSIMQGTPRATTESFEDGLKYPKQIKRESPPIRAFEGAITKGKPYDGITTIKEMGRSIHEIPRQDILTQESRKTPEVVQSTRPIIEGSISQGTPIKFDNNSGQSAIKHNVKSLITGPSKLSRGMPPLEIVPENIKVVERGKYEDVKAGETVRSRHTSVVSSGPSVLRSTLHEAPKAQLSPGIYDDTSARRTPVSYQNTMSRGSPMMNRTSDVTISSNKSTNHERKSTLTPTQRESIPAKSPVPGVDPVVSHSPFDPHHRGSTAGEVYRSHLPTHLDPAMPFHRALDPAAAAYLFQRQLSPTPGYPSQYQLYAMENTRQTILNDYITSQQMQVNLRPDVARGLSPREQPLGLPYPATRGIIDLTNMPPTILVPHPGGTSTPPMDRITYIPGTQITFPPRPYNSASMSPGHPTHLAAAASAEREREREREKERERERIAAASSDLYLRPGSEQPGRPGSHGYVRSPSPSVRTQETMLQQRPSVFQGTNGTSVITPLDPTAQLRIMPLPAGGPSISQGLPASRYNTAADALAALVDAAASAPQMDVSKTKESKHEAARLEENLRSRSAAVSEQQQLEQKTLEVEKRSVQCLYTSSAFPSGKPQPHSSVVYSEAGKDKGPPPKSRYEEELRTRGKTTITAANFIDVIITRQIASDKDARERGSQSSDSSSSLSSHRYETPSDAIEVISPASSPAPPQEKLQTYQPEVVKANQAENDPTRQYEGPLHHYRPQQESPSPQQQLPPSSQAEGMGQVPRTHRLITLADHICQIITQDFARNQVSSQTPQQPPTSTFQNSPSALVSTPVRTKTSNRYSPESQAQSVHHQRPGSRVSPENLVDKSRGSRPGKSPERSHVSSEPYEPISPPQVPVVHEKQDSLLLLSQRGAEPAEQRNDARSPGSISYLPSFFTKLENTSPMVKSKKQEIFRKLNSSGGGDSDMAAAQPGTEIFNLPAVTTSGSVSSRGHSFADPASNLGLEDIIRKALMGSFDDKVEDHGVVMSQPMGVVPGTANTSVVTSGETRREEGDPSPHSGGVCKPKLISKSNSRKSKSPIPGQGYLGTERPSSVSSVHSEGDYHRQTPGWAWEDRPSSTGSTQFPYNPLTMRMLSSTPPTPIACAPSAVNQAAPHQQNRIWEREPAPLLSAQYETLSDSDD
Sequence of UniProt Q504Q3 (Q504Q3 whole entry, looked up): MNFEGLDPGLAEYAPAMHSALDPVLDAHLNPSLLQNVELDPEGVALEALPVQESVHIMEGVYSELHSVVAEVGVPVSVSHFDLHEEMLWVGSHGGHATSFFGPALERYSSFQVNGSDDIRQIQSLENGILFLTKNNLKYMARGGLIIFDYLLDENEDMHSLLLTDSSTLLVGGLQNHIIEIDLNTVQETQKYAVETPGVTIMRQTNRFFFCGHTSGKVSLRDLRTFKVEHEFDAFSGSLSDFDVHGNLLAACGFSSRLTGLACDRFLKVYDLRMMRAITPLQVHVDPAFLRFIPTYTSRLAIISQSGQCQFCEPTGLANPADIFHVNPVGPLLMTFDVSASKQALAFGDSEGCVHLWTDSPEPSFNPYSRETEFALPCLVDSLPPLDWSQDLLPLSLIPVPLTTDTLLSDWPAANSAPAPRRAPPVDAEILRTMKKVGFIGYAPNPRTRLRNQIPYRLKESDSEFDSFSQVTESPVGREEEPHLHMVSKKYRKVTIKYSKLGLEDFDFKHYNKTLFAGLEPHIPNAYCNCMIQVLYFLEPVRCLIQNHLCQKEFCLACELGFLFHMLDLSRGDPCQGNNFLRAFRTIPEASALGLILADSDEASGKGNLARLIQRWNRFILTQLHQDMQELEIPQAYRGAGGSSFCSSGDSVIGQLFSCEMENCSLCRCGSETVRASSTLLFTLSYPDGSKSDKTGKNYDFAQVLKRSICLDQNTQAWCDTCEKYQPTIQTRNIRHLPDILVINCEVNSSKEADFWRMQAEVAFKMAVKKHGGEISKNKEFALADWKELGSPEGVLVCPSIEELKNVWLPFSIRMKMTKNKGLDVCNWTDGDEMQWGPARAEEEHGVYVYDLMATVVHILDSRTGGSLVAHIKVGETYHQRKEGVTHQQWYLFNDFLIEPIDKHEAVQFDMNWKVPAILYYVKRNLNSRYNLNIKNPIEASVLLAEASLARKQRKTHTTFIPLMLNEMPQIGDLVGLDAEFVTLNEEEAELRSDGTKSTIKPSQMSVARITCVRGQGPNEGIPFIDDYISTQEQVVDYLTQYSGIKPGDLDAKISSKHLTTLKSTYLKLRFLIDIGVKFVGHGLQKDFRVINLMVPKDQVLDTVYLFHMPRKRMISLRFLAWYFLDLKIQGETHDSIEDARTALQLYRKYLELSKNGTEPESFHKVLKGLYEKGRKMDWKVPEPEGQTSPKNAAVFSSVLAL
Sequence of UniProt Q96IV0 (Q96IV0 whole entry, looked up): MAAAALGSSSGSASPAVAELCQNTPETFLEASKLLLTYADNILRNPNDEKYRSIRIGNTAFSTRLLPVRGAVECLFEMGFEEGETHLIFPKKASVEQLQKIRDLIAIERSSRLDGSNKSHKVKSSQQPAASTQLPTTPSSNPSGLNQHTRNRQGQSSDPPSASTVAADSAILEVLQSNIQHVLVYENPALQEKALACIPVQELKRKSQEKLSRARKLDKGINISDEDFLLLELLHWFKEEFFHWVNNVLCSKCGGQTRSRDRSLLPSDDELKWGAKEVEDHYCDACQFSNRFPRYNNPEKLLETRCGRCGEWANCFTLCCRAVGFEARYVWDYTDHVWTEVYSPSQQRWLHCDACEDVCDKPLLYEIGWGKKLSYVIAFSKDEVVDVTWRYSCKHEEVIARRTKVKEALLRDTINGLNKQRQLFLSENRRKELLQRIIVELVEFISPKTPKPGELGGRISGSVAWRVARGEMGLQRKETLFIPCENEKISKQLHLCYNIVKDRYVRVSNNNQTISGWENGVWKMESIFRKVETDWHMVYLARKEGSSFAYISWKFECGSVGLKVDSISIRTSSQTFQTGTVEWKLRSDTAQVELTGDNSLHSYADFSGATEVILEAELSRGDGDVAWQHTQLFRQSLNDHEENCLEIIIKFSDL
Sequence of UniProt P00480 (P00480 whole entry, looked up): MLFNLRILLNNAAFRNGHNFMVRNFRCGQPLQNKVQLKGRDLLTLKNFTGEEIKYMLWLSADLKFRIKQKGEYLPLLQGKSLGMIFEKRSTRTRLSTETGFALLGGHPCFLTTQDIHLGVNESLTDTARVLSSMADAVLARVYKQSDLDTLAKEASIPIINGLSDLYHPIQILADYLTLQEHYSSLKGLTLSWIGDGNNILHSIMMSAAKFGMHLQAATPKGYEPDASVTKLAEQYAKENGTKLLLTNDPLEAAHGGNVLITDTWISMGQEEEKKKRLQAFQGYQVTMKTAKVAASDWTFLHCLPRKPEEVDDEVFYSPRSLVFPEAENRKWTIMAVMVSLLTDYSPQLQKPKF

Target | log2 fold change
MRPL53 (UniProt Q96EL3) | 0.057
NEBL isoform 2 (UniProt O76041) | 0.051
PAIP2 (UniProt Q9BPZ3) | -0.018
NEK9 (UniProt Q8TD19) | -0.01
PARG (UniProt Q86W56) | -0.018
NGLY1 (UniProt Q96IV0) | -0.034
NOSIP (UniProt Q9Y314) | -0.035
NEXN (UniProt Q0ZGT2) | 0.051
NEBL (UniProt O76041) | 0.014
MTHFD1L (UniProt B7ZM99) | -0.002
PANK1 (UniProt Q8TE04) | -0.063
NUDT5 (UniProt Q9UKK9) | 0.015
NSL1 (UniProt Q96IY1) | 0.007
MYO1D (UniProt O94832) | -0.003
NCK1 (UniProt P16333) | -0.011
OGT (UniProt O15294) | -0.058
NCOR1 (UniProt O75376) | 0.002
NDUFAF5 (UniProt Q5TEU4) | 0.04

Target | log2 fold change
MSI2 (UniProt Q96DH6) | -0.023
NAA38 isoform 2 (UniProt Q9BRA0) | 0.025
OSBPL3 isoform 2 (UniProt Q9H4L5) | -0.139
OLA1 (UniProt Q9NTK5) | -0.029
MRPS12 (UniProt O15235) | 0.011
NFIC (UniProt P08651) | -0.001
NPTN (UniProt Q9Y639) | -0.038
OTC (UniProt P00480) | 0.018
NDC1 (UniProt Q9BTX1) | 0.016
NNT (UniProt Q13423) | 0.031
NUP160 (UniProt Q12769) | -0.105
NFATC1 (UniProt O95644) | 0
MTMR6 (UniProt Q9Y217) | -0.024
NARS2 (UniProt Q96I59) | -0.067
NSA2 (UniProt O95478) | 0.034
PAN2 isoform 2 (UniProt Q504Q3) | -0.132
NIPBL (UniProt Q6KC79) | -0.048

compound: CCn1c(C(=O)N(C2CC2)C2CC2)cc2c3c(ncn3C)c(Nc3cc(C)n(C)n3)nc21; assay: as above
In short: as §1

Target | log2 fold change
MRPL53 (UniProt Q96EL3) | -0.017
NEBL isoform 2 (UniProt O76041) | -0.041
PAIP2 (UniProt Q9BPZ3) | 0.02
NEK9 (UniProt Q8TD19) | 0.004
PARG (UniProt Q86W56) | -0.015
NGLY1 (UniProt Q96IV0) | 0.002
NOSIP (UniProt Q9Y314) | -0.005
NEXN (UniProt Q0ZGT2) | 0.075
NEBL (UniProt O76041) | -0.014
MTHFD1L (UniProt B7ZM99) | 0.019
PANK1 (UniProt Q8TE04) | 0.056
NUDT5 (UniProt Q9UKK9) | -0.054
NSL1 (UniProt Q96IY1) | 0.048
MYO1D (UniProt O94832) | -0.002
NCK1 (UniProt P16333) | -0.025
OGT (UniProt O15294) | 0.036
NCOR1 (UniProt O75376) | -0.014
NDUFAF5 (UniProt Q5TEU4) | -0.103

Target | log2 fold change
MSI2 (UniProt Q96DH6) | 0.13
NAA38 isoform 2 (UniProt Q9BRA0) | 0.04
OSBPL3 isoform 2 (UniProt Q9H4L5) | 0.025
OLA1 (UniProt Q9NTK5) | 0.04
MRPS12 (UniProt O15235) | 0.001
NFIC (UniProt P08651) | -0.01
NPTN (UniProt Q9Y639) | -0.017
OTC (UniProt P00480) | -0.035
NDC1 (UniProt Q9BTX1) | -0.02
NNT (UniProt Q13423) | -0.004
NUP160 (UniProt Q12769) | 0.043
NFATC1 (UniProt O95644) | 0.007
MTMR6 (UniProt Q9Y217) | -0.055
NARS2 (UniProt Q96I59) | 0.041
NSA2 (UniProt O95478) | -0.043
PAN2 isoform 2 (UniProt Q504Q3) | 0.031
NIPBL (UniProt Q6KC79) | 0.04

compound: CCn1cc(-c2ccnc3[nH]c(-c4cccc(CN(C)C)c4)cc23)c(-c2ccc(NC(=O)N(C)C)cc2)n1; assay: as above
In short: as §1

Target | log2 fold change
MRPL53 (UniProt Q96EL3) | 0.013
NEBL isoform 2 (UniProt O76041) | -0.108
PAIP2 (UniProt Q9BPZ3) | -0.043
NEK9 (UniProt Q8TD19) | -0.046
PARG (UniProt Q86W56) | 0.065
NGLY1 (UniProt Q96IV0) | 0.09
NOSIP (UniProt Q9Y314) | -0.013
NEXN (UniProt Q0ZGT2) | -0.231
NEBL (UniProt O76041) | 0.29 (active)
MTHFD1L (UniProt B7ZM99) | -0.013
PANK1 (UniProt Q8TE04) | 0.226
NUDT5 (UniProt Q9UKK9) | -0.267
NSL1 (UniProt Q96IY1) | -0.016
MYO1D (UniProt O94832) | -0.05
NCK1 (UniProt P16333) | 0.067
OGT (UniProt O15294) | -0.002
NCOR1 (UniProt O75376) | -0.002
NDUFAF5 (UniProt Q5TEU4) | -0.052

Target | log2 fold change
MSI2 (UniProt Q96DH6) | -0.014
NAA38 isoform 2 (UniProt Q9BRA0) | -0.461 (active)
OSBPL3 isoform 2 (UniProt Q9H4L5) | -0.013
OLA1 (UniProt Q9NTK5) | -0.135
MRPS12 (UniProt O15235) | -0.038
NFIC (UniProt P08651) | -0.453 (active)
NPTN (UniProt Q9Y639) | -0.019
OTC (UniProt P00480) | -1.43
NDC1 (UniProt Q9BTX1) | -0.3
NNT (UniProt Q13423) | 0.041
NUP160 (UniProt Q12769) | 0.057
NFATC1 (UniProt O95644) | -0.118
MTMR6 (UniProt Q9Y217) | 0.217
NARS2 (UniProt Q96I59) | -0.091
NSA2 (UniProt O95478) | -0.441
PAN2 isoform 2 (UniProt Q504Q3) | 0.006
NIPBL (UniProt Q6KC79) | -0.004
